Here are results for 13 compounds from PubChem BioAssay (NCATS).

Values without a mark were called inactive. Results filed as inconclusive are left out. The source made the active and inactive calls. Unless noted, calls come from the whole dose curve; as a rule, active = well fitted curve in either direction with a large enough effect (not every such curve was filed as active); inconclusive = small, poorly fitted or top-dose-only effect, or another doubt; inactive = flat fitted curve, though single readings scatter.

A short description of assay [1]: AP1 Signaling Pathway (AID 357).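 Note: ME-180 reporter cells stimulated with EGF at its EC50 level; % is set by controls: 0 for no effect and ±100 for the full control effect.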 The settings on record: ME-180 AP-1-bla reporter, EGF-induced, beta-lactamase ratio, 5 h; at 17.2 µM (top of the series) unless noted. The essentials:
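Read-out was the 460nm/530nm emission ratio (excitation 405nm) after CCF4 loading for 2.5 hours at room temperature. Cells carried an AP-1-driven beta-lactamase reporter, were stimulated with EC50 EGF plus compound for 5 hours, and AC50 values came from titrations.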

A short description of assay [2]: NFAT Signaling Pathway (AID 444).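 Note: carbachol stimulus at about its EC50 of 1 µM final; % is set by controls: 0 for no effect and ±100 for the full control effect.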 The settings on record: Jurkat NFAT-bla M1, carbachol, beta-lactamase ratio, 5 h; at 17.2 µM (top of the series) unless noted. The essentials:
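Jurkat cells with NFAT-driven β-lactamase reporter and co-expressed M1 receptor, stimulated with carbachol (final 1 uM, ~EC50), compound titration, 5 h at 37 °C. CCF4 loaded 1 h at RT; 460/530 nm ratio gave %activity and AC50.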

Assay [3] in a line: Stat Signaling Pathway (AID 446).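 Note: ME-180 cervical cancer cells given 40 pM IL-6 alongside compound; SIE-controlled beta-lactamase reporter measured as 460/530 nm FRET emission ratio; % is set by controls: 0 for no effect and ±100 for the full control effect.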 The settings on record: ME-180 SIE beta-lactamase reporter, IL-6 stimulated, 5 h; at 17.2 µM (top of the series) unless noted. The essentials: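 ME-180 cells carrying a SIE-driven beta-lactamase reporter are stimulated with 40 pM IL-6 for 5 h at 37C in the presence of compound. The 460/530 nm FRET substrate ratio is read after 2.5 h at RT. Data are normalised to 300 pM IL-6 and to 125 nM JAK inhibitor controls.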

Assay [4] deals with Glucocorticoid receptor (Homo sapiens) (UniProt P04150). Put plainly: GR-GFP Redistribution (AID 450;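 active = compounds whose dose series gives a full or clear partial fitted curve of increased nuclear translocation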; note: potency is the fitted concentration of half-maximal effect).
Chain of Glucocorticoid receptor (Homo sapiens) (P04150 whole entry, looked up, the tested form may be a part): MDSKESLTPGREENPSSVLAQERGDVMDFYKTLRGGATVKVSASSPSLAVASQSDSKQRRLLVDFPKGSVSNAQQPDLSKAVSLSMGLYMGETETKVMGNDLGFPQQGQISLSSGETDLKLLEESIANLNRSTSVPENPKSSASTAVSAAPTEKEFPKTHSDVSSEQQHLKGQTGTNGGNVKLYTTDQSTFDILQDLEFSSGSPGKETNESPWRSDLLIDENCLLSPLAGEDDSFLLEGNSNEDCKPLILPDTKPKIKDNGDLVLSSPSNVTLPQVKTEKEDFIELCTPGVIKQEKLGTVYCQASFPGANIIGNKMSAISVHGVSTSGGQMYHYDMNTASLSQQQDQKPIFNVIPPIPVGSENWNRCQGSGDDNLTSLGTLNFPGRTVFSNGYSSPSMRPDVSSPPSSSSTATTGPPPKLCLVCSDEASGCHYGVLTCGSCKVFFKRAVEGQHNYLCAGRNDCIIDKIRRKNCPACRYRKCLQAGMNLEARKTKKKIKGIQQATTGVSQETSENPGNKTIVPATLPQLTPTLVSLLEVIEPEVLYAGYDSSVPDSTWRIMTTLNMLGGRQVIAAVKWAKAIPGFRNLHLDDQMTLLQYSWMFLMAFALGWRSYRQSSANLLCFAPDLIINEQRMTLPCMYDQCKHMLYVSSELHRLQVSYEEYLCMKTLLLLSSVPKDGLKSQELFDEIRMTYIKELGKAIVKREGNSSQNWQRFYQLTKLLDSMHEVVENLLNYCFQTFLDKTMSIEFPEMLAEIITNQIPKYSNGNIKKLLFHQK
The nature of assay [5]: qHTS Assay for Identification of Small Molecule Agonists for Hypoxia Response Element Signaling Pathway (AID 914; active = well fitted activation curve with a large enough effect in the signal ratio, with a control signal flat, not every such curve was filed as active; the % refers to the signal ratio; note: % of control where 0% means no effect). The settings on record: ME-180 (cervical carcinoma) HRE-bla reporter, beta-lactamase ratio, CoCl2, 17 h; activation: hits give high values. The essentials: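 Read-out: CCF4 FRET ratio of 460nm to 530nm emission (excitation 405nm) after 2.5 hours at room temperature, taken from HRE-bla ME-180 cells that had been exposed to compound and EC50 CoCl2 for 17 hours.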
For orientation: In qHTS, concentration-response curves come from the screen itself.

Assay [6] concerns the target Glucocorticoid receptor (Homo sapiens) (UniProt P04150). Put plainly: GR-EFC Redistribution (AID 451; calls by dose curve; note: potency is the fitted concentration of half-maximal effect). The settings on record: CHO-K1 GR-EFC translocation, beta-gal luminescence, 2 h. The essentials: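 CHO-K1 cells expressing nuclear EA and GR-ED fragments of b-gal; compounds titrated up to 46 uM final, 2 h at 37 C. GR nuclear translocation read as complemented b-gal luminescence after 1 h RT detection.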

In assay [7] the target is Mitogen-activated protein kinase 10 (Mus musculus) (UniProt Q61831). Put plainly: JNK3 AlphaScreen Assay (AID 530).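 Note: kinase came from lysate of stimulated human HepG2 cells; signal reports phosphorylation of biotinylated GST-cJun 1-79 at Ser73 with 10 µM ATP; % is set by controls: 0 for no effect and ±100 for the full control effect.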 The essentials:
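Pre-activated (IL-1β/TNFα) JNK3 in HepG2 lysates phosphorylates biotin-GST-cJun(1-79), 10 uM ATP; anti-phospho-cJun(Ser73) AlphaScreen read at room temperature, pH 7.6 Tris buffer. Compounds pre-incubated 15 min as titrations.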
Background: Alpha assays give light when donor and acceptor beads are brought close together.

The target in assay [8] is Guanine nucleotide-binding protein G(i) subunit alpha-1 (Homo sapiens) (UniProt P63096). Put plainly: qHTS Assay for Inhibitors of RGS12 GoLoco Motif Activity (Green Fluorophore) (AID 879; active = well fitted curve in the direction sought with a large enough effect; an effect the other way counts as inactive or inconclusive;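 note: 0% = labeled peptide with Gαi1 and full inhibition = labeled peptide alone without protein; negative values mean loss of peptide binding seen as reduced polarization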). The essentials:
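Fluorescence polarization assay: 50 nM Gαi1 with 10 nM FITC-labeled RGS12 GoLoco peptide in 10 mM Tris pH 7.5, 150 mM NaCl, 0.1 mM GDP, 0.05% NP40, 10 min at room temperature with compound.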

Assay [9] in a line: qHTS Assay for Identification of Small Molecule Agonists for Thrombopoietin (TPO) Signaling Pathway (AID 917; active = well fitted curve in the direction sought with a large enough effect; an effect the other way counts as inactive or inconclusive; note: % is set by controls: 0 for no effect and ±100 for the full control effect). The essentials: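 Reporter: GpIIb promoter–luciferase in murine Ba/F3 expressing human TPO receptor. Pre-starved of IL-3 overnight; compounds with 26 pM TPO, 24 hrs, 37 C/5% CO2; luminescence read.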
Assay [10] has as its target Pyruvate kinase (Leishmania mexicana) (UniProt Q27686). Put plainly: qHTS Validation Assay for Inhibitors of Leishmania Mexicana Pyruvate Kinase (AID 945; active = well fitted curve in the direction sought with a large enough effect; an effect the other way counts as inactive or inconclusive;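 note: 0% = DMSO only neutral control wells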). The essentials: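 Substrate mix (0.5 mM PEP, 0.1 mM ADP, 7 mM MgCl2, 50 mM KCl, pH 7.2 imidazole) received compound by pin tool, then 0.2 nM LmPYK E451W. After 1 h at room temperature, PKLight was added and luminescence measured.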

For assay [11], the target named is Pyruvate kinase PKM (Homo sapiens) (UniProt P14618). Description: qHTS Assay for Activators of Human Muscle Pyruvate Kinase (AID 954; active = well fitted curve in the direction sought with a large enough effect, not every such curve was filed as active;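 note: 0% = uninhibited enzyme and -100% = no enzyme or full thiadiazolimine inhibition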). The essentials: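 Purified human PKM2 (0.1 nM) with 0.5 mM PEP (Km) and 0.1 mM ADP in 50 mM imidazole pH 7.2, KCl, MgCl2, 1 h at room temperature; ATP formed read by coupled luciferase luminescence. Normalized to no-enzyme/110 uM thiadiazolimine inhibition; 0.3 nM enzyme column for activation.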
Chain of Pyruvate kinase PKM (Homo sapiens) (P14618 whole entry, looked up): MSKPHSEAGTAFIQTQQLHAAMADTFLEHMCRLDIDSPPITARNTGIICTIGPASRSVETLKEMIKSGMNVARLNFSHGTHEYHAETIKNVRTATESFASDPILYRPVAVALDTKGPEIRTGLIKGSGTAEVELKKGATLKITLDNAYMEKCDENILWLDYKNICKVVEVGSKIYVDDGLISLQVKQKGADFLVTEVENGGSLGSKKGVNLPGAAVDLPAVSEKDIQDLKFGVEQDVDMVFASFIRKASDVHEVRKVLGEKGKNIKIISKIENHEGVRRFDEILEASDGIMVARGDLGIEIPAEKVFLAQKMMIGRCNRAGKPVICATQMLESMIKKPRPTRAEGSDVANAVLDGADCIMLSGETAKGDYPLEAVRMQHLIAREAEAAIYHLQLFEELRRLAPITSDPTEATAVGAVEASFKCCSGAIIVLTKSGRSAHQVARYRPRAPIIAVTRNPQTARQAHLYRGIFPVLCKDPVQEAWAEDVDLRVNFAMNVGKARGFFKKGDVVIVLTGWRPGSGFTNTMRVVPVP

For assay [12], the target named is Alpha-galactosidase A (Homo sapiens) (UniProt P06280). Description: Counterscreen for Glucocerebrosidase Inhibitors: qHTS Assay for Human alpha-Galactosidase at pH 4.5 (AID 992; active = well fitted curve in the direction sought with a large enough effect; an effect the other way counts as inactive or inconclusive; note: 0% is about no effect). The essentials:
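Human enzyme (2 nM) with 80 uM 4-methylumbelliferyl alpha-D-galactopyranoside in 50 mM citric acid, 0.005% Tween-20, pH 4.5, 20 min at room temperature. Compounds 0.7 nM–77 uM; fluorescence Ex 365/Em 440 after pH 10 stop; AC50 from Hill fits.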

Assay [13] addresses alpha-glucosidase (Oryza sativa, rice) (UniProt Q653V4). Put plainly: Counterscreen for Glucocerebrosidase Inhibitors: qHTS Assay for Rice alpha-Glucosidase at pH 5.0 (AID 997; active = well fitted curve in the direction sought with a large enough effect; an effect the other way counts as inactive or inconclusive;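 note: 0% = full activity with enzyme and -100% = basal without enzyme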). The essentials: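 Rice alpha-glucosidase (4 nM final) with 400 uM 4-methylumbelliferyl-alpha-D-glucopyranoside in citrate buffer pH 5.0, 20 min at room temperature, stopped at pH 10; fluorescence 365/440 nm, compounds 0.7 nM–77 uM, AC50 from Hill fits.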

Assay [14] concerns the target 3',5'-cyclic-AMP phosphodiesterase 4B (Homo sapiens) (UniProt Q07343). Description: qHTS Assay for Inhibitors of PDE-IV (AID 607; active = well fitted activation curve with a large enough effect in the main read-out, with a control signal flat, not every such curve was filed as active; note: % of control where 0% means no effect). The essentials:
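HEK293 ACTOne cells with CNG channel (1000/well), endogenous PDE4; membrane potential dye, compounds up to 22.9 uM final. Fluorescence Ex 535/Em 590; RO 20-1724 (100 uM final) as reference.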

For assay [15], the target named is Tyrosyl-DNA phosphodiesterase 1 (Homo sapiens) (UniProt Q9NUW8). Description: Confirmation Assay for Inhibitors of Tyrosyl-DNA Phosphodiesterase (TDP1) (AID 489007; active = well fitted curve in the direction sought with a large enough effect; an effect the other way counts as inactive or inconclusive; note: potency is the fitted concentration of half-maximal effect; nearly all actives have a fitted effect of over 40% in size). Particulars: recombinant human TDP1 enzymatic activity, dose-response. The essentials: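 Tdp1 1 nM + cpd, 15 min RT; add biotin/phosphotyrosine-FITC oligo 15 nM, 5 min RT; add AS donor/acceptor beads 10 ug/ml, 10 min RT; read AlphaScreen. No-enzyme wells = max signal.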
Chain of Tyrosyl-DNA phosphodiesterase 1 (Homo sapiens) (Q9NUW8 whole entry, looked up): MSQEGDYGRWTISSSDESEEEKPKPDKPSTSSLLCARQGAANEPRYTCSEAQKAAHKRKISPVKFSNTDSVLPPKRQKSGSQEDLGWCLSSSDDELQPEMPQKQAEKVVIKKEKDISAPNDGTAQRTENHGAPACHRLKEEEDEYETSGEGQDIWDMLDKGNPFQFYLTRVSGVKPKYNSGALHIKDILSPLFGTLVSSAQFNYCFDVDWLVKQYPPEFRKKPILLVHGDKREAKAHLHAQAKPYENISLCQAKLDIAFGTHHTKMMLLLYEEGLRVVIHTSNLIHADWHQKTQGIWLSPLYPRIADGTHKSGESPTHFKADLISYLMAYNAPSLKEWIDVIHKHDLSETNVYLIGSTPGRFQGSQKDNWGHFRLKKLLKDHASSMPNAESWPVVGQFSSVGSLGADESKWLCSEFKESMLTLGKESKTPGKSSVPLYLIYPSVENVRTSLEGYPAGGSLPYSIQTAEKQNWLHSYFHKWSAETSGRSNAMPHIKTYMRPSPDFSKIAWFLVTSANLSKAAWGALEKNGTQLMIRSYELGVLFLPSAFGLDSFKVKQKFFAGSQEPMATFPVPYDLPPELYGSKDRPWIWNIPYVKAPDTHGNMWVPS

Chain of Pyruvate kinase (Leishmania mexicana) (Q27686 2-499 E452W): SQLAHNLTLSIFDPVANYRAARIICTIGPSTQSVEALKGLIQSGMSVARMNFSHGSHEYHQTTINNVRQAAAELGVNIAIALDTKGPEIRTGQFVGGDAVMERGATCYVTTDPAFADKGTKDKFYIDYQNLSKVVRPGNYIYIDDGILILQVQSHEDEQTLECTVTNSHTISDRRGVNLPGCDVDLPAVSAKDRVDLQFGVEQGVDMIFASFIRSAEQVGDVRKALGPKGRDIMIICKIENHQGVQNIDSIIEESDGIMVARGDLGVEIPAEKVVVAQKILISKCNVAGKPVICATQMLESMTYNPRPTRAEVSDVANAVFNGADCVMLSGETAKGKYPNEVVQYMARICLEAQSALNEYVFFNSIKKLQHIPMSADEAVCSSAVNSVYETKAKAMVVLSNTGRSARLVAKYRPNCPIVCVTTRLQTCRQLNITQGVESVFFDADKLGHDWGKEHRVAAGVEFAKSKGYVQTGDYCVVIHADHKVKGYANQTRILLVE
Chain of Guanine nucleotide-binding protein G(i) subunit alpha-1 (Homo sapiens) (P63096 whole entry, looked up): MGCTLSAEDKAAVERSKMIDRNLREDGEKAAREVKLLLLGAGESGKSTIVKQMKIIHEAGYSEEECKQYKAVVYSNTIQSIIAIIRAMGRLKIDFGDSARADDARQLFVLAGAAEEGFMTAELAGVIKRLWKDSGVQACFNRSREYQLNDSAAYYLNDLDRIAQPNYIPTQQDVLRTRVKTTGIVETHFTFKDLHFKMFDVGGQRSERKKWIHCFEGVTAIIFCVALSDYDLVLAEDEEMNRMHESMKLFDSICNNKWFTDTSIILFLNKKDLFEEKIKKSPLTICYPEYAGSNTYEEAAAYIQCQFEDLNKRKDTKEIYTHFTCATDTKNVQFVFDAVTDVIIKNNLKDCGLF
Chain of Alpha-galactosidase A (Homo sapiens) (P06280 whole entry, looked up): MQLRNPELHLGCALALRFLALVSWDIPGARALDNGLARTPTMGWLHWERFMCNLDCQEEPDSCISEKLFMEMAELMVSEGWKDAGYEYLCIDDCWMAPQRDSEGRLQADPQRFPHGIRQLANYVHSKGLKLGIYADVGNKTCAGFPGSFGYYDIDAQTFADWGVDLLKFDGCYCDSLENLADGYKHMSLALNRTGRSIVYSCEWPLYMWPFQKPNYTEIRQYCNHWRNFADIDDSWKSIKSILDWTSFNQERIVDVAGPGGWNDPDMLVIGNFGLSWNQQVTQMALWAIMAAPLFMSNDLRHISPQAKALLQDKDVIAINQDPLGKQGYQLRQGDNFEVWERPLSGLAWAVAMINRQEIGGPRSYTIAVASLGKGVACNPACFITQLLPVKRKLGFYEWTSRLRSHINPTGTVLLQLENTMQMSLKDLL
Chain of 3',5'-cyclic-AMP phosphodiesterase 4B (Homo sapiens) (Q07343 whole entry, looked up): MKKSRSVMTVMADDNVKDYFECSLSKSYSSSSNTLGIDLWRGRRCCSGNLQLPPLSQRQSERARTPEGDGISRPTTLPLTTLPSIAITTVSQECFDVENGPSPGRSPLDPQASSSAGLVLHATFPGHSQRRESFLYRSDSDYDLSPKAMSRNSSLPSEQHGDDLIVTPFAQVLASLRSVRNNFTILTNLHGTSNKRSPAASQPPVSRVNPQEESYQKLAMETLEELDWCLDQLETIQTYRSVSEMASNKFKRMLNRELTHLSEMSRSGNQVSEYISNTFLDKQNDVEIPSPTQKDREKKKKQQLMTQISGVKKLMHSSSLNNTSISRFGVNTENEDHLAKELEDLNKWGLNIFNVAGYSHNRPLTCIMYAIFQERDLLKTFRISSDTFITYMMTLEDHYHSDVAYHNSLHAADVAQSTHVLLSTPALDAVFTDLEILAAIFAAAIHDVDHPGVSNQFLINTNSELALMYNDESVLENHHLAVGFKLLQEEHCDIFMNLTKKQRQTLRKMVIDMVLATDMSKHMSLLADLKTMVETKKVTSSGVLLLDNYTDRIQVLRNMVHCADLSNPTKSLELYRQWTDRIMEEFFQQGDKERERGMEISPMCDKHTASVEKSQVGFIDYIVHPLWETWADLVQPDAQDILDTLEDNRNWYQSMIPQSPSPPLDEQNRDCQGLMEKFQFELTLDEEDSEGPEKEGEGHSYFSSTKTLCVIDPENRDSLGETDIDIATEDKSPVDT

On to `COc1ccc(C(=O)Cn2c(Br)nc3c2c(=O)n(C)c(=O)n3C)cc1OC`, for which the results for the activity change, negative = inhibition in [1] and in [2] were 7.09% and 25.7%, respectively. Moreover, the activity, negative = inhibition in assay [3] was 0.59%. The Potency in assay [4] was over 20.6 µM. In assay [5], the activation was 8.03%.

For the compound `CC(C)(C(=O)O)c1ccc([C@@H](O)CCCN2CCC(C(O)(c3ccccc3)c3ccccc3)CC2)cc1`, the activity change, negative = inhibition in assay [1] was 8.57% [at 38 µM]; in assay [2], 8.69% [at 38 µM]. Also, the activity, negative = inhibition in assay [3] is 11.8% [at 38 µM]. In addition, the Potency in assay [4] and in assay [6] was over 46 µM in each case. The Potency entry in assay [7], in assay [9] and in assay [10] was “inactive” in each case. The compound was classed as inactive in assay [8], in [11], in assay [12] and in assay [13].

Take `COc1cc(C)cc2c(-c3c(O)cc(O)c4c3C[C@H](C)N[C@@H]4C)cc(-c3cc(-c4c(O)cc(O)c5c4C[C@H](C)N[C@@H]5C)c4cc(C)cc(OC)c4c3O)c(O)c12`: the activity change, negative = inhibition in assay [1] was 6.28% [at 7.69 µM]; in assay [2], 9.14% [at 7.69 µM]; in assay [7], -9.73% [at 11.4 µM]. The activity, negative = inhibition in [3] was 5.82% [at 7.69 µM]. Besides, the Potency in [4] was over 46 µM. The Potency entry in assay [14] is “inactive”.

Turning to `O=C(NCc1cccnc1)c1ccc(=O)oc1`, the activity change, negative = inhibition in assay [1] was 10.5%; in assay [2] it was -0.473%. For the same compound, the activity, negative = inhibition in [3] was 0.949%. For the same compound, the Potency in assay [4] was over 20.6 µM. Also, the activation in [5] was 10.6%.

In the case of `COc1ccc(C2=Nn3c(nnc3-c3ccccn3)SC2)cc1OC`, the activity change, negative = inhibition in assay [1] is -18.1%; in assay [2], 23.1%. Further, the activity, negative = inhibition in assay [3] was -0.925%. For the same compound, the Potency in assay [4] was over 20.6 µM. Further, in [5], the activation is -20.2%.

With `CCN(CC)CCNC(=O)c1ccccc1N`, the activity change, negative = inhibition in assay [1] was 4.21%; in assay [2], -28.8%. In [3], the activity, negative = inhibition is 6.63%. In addition, in assay [4], the Potency was over 20.6 µM. Moreover, the activation in assay [5] was 10.3%.

In the case of `Cc1ccc(C)n1Cc1ccc(C(=O)O)cc1`, the activity change, negative = inhibition was 2.78% in assay [1] and -7.86% in [2]. In addition, the activity, negative = inhibition in [3] is 6%. The Potency in [4] was over 20.6 µM; in assay [15] it was 1.41 µM (active).

Turning to `O=c1c2ccccc2ncn1Cc1ccco1`, the activity change, negative = inhibition in [1] was 14.1%; in assay [2], -4.44%. Also, the activity, negative = inhibition in assay [3] was 2.8%. Also, the Potency in assay [4] was over 20.6 µM. Further, the activation in assay [5] is 2.2%.

For the compound `CC(C)Oc1ccc(/C(O)=C2/C(=O)C(=O)N(CCN(C)C)C2c2ccco2)cc1` (stereo not drawn), the activity change, negative = inhibition was -1.52% in [1] and -2.83% in [2]. The activity, negative = inhibition in assay [3] is 8.49%. For the same compound, the Potency in assay [4] was over 20.6 µM. In addition, the activation in [5] is -2.15%.

On to `CCCCOc1ccc(CSC(CC(=O)O)C(=O)O)cc1` (stereo not drawn), for which the results for the activity change, negative = inhibition in [1] and in [2] were 11.3% and 11.2%, respectively. Also, the activity, negative = inhibition in assay [3] was 1.48%. Further, the Potency in assay [4] is over 20.6 µM. For the same compound, the activation in assay [5] is 26.9%.

With `CC1(C)CC(=O)C(C=Nc2ccc(Cl)cn2)=C(O)C1`, the activity change, negative = inhibition is -10.2% in [1] and 17.4% in assay [2]. Also, the activity, negative = inhibition in assay [3] is 21.1%. Further, in [4], the Potency was over 20.6 µM. Besides, the activation in assay [5] is -14.7%.

For `CCN(CC)CCN1C(=O)C(O)=C(C(=O)c2cc3ccccc3o2)C1c1cccnc1` (stereo not drawn), the activity change, negative = inhibition is 4.98% in assay [1] and -3.08% in assay [2]. In addition, the activity, negative = inhibition in [3] is 2.38%. In addition, in assay [4], the Potency is over 20.6 µM. For the same compound, the activation in assay [5] is 11.5%.

`CCC(C(=O)Nc1ncn[nH]1)(C(F)(F)F)C(F)(F)F`: the activity change, negative = inhibition in [1] is 3.02%; in assay [2] it was -11.9%. Moreover, in assay [3], the activity, negative = inhibition was 13%. For the same compound, the Potency in assay [4] is over 20.6 µM. The activation in assay [5] was -10.1%.
